Test results from the supplement of paper PMC10849652.
Targets with a hit are over-represented here; the source holds about 7,900 in all. About 0.6% of all pairs of compound and target were hits.

Compound: C1=CC=C(C=C1)C2=NC(=C(N2)C3=CC=NC=C3)C4=CC(=C(C=C4)Cl)O
Test: log2 fold change, soluble protein after heating vs DMSO (PISA); higher = thermal stabilisation; K562 cells, 10 uM, 30 min; active = over 0.2 and 3.5 SD of the protein, either way, in both replicates (recomputed)
Procedure, shortened: (§1)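 For each measurement, 10 μM compound was applied for 30 min to K562 cells at 2×10^6 cells/mL. Aliquots were heated for 3 min across 48°C-58°C, pooled, and extracted in PBS with 0.5% NP-40 at 4°C; the supernatant after 21,000xg for 90 min was soluble protein. This was quantified by TMTpro 16plex LC-MS/MS with channel sums equalised, and thermal stability was reported relative to control samples from duplicates, on a log2 fold-change scale.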

UniProt Q5VTL8, sequence (Q5VTL8 whole entry, looked up): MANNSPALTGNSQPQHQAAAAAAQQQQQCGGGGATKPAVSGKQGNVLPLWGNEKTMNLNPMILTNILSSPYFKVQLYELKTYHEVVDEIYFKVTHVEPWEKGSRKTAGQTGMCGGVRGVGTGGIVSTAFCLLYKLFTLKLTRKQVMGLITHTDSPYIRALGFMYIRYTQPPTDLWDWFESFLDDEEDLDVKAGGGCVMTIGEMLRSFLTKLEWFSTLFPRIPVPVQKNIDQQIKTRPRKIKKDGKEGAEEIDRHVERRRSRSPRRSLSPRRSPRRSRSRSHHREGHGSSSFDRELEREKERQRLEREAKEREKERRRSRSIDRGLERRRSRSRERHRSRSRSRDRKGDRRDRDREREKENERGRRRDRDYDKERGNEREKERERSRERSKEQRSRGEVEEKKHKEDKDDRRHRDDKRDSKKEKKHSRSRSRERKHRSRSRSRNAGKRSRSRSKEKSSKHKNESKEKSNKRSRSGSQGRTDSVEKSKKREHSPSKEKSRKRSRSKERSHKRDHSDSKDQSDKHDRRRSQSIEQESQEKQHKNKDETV
UniProt P31323, sequence (P31323 whole entry, looked up): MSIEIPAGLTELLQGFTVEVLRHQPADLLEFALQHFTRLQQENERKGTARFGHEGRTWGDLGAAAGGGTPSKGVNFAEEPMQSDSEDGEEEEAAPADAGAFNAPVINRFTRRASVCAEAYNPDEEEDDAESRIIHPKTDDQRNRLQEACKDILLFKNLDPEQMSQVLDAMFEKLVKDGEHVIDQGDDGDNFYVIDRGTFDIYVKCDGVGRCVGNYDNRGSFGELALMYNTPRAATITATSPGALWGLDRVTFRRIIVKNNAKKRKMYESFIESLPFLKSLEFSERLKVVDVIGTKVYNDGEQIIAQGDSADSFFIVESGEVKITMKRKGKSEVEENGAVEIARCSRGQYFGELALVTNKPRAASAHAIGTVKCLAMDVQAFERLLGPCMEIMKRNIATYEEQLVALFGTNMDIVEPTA
UniProt P28072, sequence (P28072 whole entry, looked up): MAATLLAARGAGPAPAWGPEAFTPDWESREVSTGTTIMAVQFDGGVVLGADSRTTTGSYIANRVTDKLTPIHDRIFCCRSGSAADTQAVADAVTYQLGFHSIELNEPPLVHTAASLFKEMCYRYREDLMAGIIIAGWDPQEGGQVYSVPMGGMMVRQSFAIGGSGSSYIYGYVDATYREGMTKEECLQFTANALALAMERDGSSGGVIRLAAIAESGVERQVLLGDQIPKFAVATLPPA
UniProt Q969N2, sequence (Q969N2 whole entry, looked up): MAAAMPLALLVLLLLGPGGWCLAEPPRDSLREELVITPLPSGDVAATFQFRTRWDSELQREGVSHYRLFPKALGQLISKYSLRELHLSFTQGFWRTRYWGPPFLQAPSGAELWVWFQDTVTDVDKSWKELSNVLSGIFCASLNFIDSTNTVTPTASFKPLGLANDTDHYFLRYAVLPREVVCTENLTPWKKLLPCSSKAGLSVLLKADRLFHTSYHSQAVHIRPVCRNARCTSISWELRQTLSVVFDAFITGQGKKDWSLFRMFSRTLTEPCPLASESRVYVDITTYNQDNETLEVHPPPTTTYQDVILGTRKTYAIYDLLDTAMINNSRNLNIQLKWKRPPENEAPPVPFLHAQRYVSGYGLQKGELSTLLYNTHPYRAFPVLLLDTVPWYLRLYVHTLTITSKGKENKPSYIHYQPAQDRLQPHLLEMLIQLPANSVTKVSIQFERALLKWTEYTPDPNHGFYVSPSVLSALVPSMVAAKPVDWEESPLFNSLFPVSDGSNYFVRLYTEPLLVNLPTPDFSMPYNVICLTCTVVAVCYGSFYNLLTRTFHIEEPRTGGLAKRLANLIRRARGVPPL
UniProt Q16513, sequence (Q16513 whole entry, looked up): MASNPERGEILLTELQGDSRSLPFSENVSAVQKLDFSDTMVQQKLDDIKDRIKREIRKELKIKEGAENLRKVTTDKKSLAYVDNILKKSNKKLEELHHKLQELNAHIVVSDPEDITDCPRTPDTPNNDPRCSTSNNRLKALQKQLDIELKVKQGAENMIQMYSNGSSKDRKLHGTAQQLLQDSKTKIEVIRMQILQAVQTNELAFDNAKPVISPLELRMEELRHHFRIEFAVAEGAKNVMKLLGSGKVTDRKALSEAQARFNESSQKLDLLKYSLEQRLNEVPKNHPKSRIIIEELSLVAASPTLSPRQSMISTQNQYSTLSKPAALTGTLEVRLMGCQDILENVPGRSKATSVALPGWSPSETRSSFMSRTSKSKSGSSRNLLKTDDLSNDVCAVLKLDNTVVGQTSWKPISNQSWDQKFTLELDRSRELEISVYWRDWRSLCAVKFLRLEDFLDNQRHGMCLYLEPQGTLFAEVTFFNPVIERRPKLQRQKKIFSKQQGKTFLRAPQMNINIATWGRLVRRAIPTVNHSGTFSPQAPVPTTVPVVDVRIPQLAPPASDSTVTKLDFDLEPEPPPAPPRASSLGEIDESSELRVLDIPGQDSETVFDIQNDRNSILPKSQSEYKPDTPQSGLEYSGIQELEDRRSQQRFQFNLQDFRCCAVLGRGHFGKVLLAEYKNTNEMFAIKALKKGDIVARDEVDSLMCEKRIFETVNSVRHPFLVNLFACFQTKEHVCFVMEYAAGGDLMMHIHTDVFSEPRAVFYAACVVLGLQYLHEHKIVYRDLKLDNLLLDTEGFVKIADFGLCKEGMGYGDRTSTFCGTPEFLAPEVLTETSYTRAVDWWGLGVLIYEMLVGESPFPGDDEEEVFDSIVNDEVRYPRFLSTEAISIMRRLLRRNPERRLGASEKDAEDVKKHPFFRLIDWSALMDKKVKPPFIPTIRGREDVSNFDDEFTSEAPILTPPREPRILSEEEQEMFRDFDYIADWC
UniProt O00231, sequence (O00231 whole entry, looked up): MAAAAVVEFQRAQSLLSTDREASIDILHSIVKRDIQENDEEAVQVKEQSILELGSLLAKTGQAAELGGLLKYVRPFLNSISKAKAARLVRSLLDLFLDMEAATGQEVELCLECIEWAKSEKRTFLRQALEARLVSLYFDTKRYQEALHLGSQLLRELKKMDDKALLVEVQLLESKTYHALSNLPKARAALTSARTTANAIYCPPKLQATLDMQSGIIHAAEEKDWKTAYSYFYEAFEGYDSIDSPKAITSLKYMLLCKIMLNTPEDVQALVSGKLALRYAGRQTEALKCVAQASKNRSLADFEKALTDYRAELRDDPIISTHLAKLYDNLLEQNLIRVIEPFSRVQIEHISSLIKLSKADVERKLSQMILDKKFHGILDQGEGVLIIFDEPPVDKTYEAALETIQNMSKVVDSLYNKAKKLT
UniProt P42785, sequence (P42785 whole entry, looked up): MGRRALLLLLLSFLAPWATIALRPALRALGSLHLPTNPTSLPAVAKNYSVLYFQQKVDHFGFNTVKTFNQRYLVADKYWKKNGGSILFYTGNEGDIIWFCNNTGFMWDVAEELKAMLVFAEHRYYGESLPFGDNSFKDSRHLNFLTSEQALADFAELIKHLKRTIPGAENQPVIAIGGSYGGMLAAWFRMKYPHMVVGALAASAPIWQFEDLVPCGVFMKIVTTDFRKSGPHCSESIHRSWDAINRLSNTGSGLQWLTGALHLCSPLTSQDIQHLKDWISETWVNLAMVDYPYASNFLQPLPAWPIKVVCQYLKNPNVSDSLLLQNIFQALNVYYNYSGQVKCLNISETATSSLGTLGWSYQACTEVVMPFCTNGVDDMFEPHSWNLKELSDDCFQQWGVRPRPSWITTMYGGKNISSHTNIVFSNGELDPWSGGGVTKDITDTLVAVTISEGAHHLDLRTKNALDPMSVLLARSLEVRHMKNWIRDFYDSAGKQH
UniProt Q15054, sequence (Q15054 whole entry, looked up): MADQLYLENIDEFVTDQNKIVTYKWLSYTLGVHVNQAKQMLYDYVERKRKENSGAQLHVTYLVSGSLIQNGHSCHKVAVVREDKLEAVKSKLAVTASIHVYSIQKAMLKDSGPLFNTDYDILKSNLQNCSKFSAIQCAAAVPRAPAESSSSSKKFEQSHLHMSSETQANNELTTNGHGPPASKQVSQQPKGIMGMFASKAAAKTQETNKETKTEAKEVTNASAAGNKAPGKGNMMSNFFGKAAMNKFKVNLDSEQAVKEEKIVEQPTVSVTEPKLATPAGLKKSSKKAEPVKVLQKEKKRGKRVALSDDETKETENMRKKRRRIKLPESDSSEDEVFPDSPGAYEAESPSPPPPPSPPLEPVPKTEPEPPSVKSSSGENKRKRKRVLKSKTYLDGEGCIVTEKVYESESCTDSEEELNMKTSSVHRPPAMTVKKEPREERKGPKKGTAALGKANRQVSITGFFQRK
UniProt P50897, sequence (P50897 whole entry, looked up): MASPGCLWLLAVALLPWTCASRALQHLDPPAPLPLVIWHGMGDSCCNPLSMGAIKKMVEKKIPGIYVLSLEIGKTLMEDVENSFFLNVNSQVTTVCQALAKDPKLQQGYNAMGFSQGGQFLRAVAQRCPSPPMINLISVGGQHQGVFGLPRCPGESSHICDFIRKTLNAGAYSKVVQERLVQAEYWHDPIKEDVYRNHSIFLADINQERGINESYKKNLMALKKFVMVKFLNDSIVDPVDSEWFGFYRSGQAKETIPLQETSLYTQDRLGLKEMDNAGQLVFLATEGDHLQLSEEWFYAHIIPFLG
UniProt O60256, sequence (O60256 whole entry, looked up): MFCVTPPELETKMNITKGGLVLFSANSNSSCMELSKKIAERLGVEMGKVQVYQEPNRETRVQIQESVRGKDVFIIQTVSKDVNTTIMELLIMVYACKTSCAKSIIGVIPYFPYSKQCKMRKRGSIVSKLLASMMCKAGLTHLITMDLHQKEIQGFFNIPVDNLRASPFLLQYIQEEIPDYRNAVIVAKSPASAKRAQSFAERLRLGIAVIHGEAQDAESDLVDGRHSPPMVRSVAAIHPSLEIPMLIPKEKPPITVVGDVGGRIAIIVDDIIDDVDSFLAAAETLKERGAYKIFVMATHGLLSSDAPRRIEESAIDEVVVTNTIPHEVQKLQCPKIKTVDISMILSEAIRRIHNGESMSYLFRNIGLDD
UniProt P06454, sequence (P06454 whole entry, looked up): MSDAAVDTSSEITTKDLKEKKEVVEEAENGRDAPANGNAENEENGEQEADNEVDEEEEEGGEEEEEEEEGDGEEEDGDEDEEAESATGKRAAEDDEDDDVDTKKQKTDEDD

Target | log2 fold change
PLIN2 (UniProt Q99541) | 0 (inactive)
PCGF2 (UniProt P35227) | 0.053 (inactive)
PRKAR1B (UniProt P31321) | -0.006 (inactive)
PSMB6 (UniProt P28072) | -0.046 (inactive)
PGGHG (UniProt Q32M88) | -0.049 (inactive)
PTGFRN (UniProt Q9P2B2) | 0.015 (inactive)
PLCL1 (UniProt Q15111) | 0.098 (inactive)
PURA (UniProt Q00577) | -0.137 (inactive)
PPT1 (UniProt P50897) | 0.01 (inactive)
PKN2 (UniProt Q16513) | 0.07 (inactive)
PTPMT1 (UniProt Q8WUK0) | 0.03 (inactive)
PTMA (UniProt P06454) | 0.197 (inactive)
POGLUT1 (UniProt Q8NBL1) | 0.167 (inactive)
POLR2C (UniProt P19387) | 0.172 (inactive)
PRPF38B (UniProt Q5VTL8) | -0.027 (inactive)
PSMA3 (UniProt P25788) | -0.023 (inactive)
PJA2 (UniProt O43164) | -0.061 (inactive)
PTP4A2 (UniProt Q12974) | 0.205 (inactive)

Target | log2 fold change
PCYT1B (UniProt Q9Y5K3) | -0.066 (inactive)
PPP1R14A (UniProt Q96A00) | 0.341 (active)
PIK3CB (UniProt P42338) | 0.032 (inactive)
POLD3 (UniProt Q15054) | 0.027 (inactive)
PSMD11 (UniProt O00231) | 0.058 (inactive)
PMM1 (UniProt Q92871) | -0.007 (inactive)
PIP4P2 (UniProt Q8N4L2) | 0.063 (inactive)
PIGT (UniProt Q969N2) | 0.011 (inactive)
POLR2I (UniProt P36954) | 0.079 (inactive)
PPP6R1 (UniProt Q9UPN7) | -0.022 (inactive)
PRKCQ (UniProt Q04759) | 0.012 (inactive)
POLR1A (UniProt O95602) | 0.079 (inactive)
PRPSAP2 (UniProt O60256) | -0.006 (inactive)
PSME4 (UniProt Q14997) | -0.007 (inactive)
PPM1G (UniProt O15355) | -0.052 (inactive)
PRKAR2B (UniProt P31323) | -0.058 (inactive)
PKN1 isoform 2 (UniProt Q16512) | 0.011 (inactive)
PRCP (UniProt P42785) | -0.019 (inactive)

Compound: C1=CC=C2C(=C1)C3=NNC4=CC=CC(=C43)C2=O
Test: as above
Procedure, shortened: as §1

Target | log2 fold change
PLIN2 (UniProt Q99541) | -0.089 (inactive)
PCGF2 (UniProt P35227) | -0.002 (inactive)
PRKAR1B (UniProt P31321) | 0.102 (inactive)
PSMB6 (UniProt P28072) | -0.012 (inactive)
PGGHG (UniProt Q32M88) | -0.248 (inactive)
PTGFRN (UniProt Q9P2B2) | -0.053 (inactive)
PLCL1 (UniProt Q15111) | 0.051 (inactive)
PURA (UniProt Q00577) | -0.051 (inactive)
PPT1 (UniProt P50897) | 0.024 (inactive)
PKN2 (UniProt Q16513) | -0.031 (inactive)
PTPMT1 (UniProt Q8WUK0) | 0.013 (inactive)
PTMA (UniProt P06454) | 0.189 (inactive)
POGLUT1 (UniProt Q8NBL1) | -0.013 (inactive)
POLR2C (UniProt P19387) | 0.001 (inactive)
PRPF38B (UniProt Q5VTL8) | -0.146 (inactive)
PSMA3 (UniProt P25788) | 0.002 (inactive)
PJA2 (UniProt O43164) | -0.112 (inactive)
PTP4A2 (UniProt Q12974) | -0.125 (inactive)

Target | log2 fold change
PCYT1B (UniProt Q9Y5K3) | 0.004 (inactive)
PPP1R14A (UniProt Q96A00) | 0.004 (inactive)
PIK3CB (UniProt P42338) | 0.014 (inactive)
POLD3 (UniProt Q15054) | -0.07 (inactive)
PSMD11 (UniProt O00231) | 0.047 (inactive)
PMM1 (UniProt Q92871) | -0.049 (inactive)
PIP4P2 (UniProt Q8N4L2) | -0.002 (inactive)
PIGT (UniProt Q969N2) | 0.018 (inactive)
POLR2I (UniProt P36954) | -0.043 (inactive)
PPP6R1 (UniProt Q9UPN7) | -0.039 (inactive)
PRKCQ (UniProt Q04759) | -0.008 (inactive)
POLR1A (UniProt O95602) | -0.096 (inactive)
PRPSAP2 (UniProt O60256) | 0.029 (inactive)
PSME4 (UniProt Q14997) | 0.027 (inactive)
PPM1G (UniProt O15355) | -0.022 (inactive)
PRKAR2B (UniProt P31323) | -0.083 (inactive)
PKN1 isoform 2 (UniProt Q16512) | 0 (inactive)
PRCP (UniProt P42785) | -0.001 (inactive)
